Most compounds without a hit are left out; they make up all but 3.8% or so of the library.
PAFAH1B2 FP inh – PAFAH1B2 (human) inhibition. recombinant PAFAH1B2, FP-rhodamine activity probe, fluorescence polarization. P68402. AID 492953. inhibition, % at 3.39 µM. 1.2% of 340,000 active;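 active means inhibition above the mean of all tested compounds plus 3 SD, cut at about 24% in these data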;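 further: 0% = enzyme with DMSO and 100% = wells lacking PAFAH1B2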
pPAFAH FP inh – inhibitors of human plasma PAF acetylhydrolase (pPAFAH). recombinant pPAFAH, FP-rhodamine probe fluorescence polarization. AID 463082. inhibition, % at 3.39 µM. 1.5% of 330,000 active. Q13093;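 active means inhibition above the mean inhibition across the screen plus 3 SD, cut at about 25% in these data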;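 further: inhibitors block binding of the rhodamine activity-based probe so polarization drops; 0% = enzyme with DMSO and 100% = wells lacking pPAFAH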
Target sequence (Q13093 whole entry, looked up): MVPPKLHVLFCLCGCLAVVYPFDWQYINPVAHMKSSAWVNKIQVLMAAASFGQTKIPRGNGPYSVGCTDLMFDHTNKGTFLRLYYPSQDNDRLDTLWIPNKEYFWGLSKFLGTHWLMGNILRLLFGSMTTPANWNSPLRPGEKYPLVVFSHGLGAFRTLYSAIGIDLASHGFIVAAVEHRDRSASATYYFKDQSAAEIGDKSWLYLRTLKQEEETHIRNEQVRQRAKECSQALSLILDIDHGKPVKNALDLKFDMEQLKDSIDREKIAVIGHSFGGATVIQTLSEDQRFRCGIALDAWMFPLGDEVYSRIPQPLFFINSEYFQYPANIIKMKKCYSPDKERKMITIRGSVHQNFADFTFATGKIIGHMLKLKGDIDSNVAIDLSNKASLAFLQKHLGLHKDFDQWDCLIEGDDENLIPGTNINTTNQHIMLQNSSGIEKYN
PAFAH2 FP inh – inhibitors of human PAFAH2 | Q99487 | recombinant PAFAH2, FP-rhodamine activity probe, fluorescence polarization | inhibition, % at 3.39 µM | 0.99% of 340,000 active | AID 492956;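 active means inhibition above the mean over all tested compounds plus 3 SD, cut at about 30% in these data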;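 further: inhibitors block probe labeling of enzyme so polarization drops; 0% = enzyme with DMSO and 100% = wells lacking PAFAH2 protein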
PAFAH1B3 inh – PAFAH1B3 (human) inhibition; Q15102; recombinant PAFAH1B3, FP-rhodamine probe, fluorescence polarization; inhibition, % at 3.39 µM; 0.28% of 340,000 active; AID 492972;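 active means inhibition above the screen-wide average of all tested compounds plus 3 SD, cut at about 25% in these data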;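 further: 0% = enzyme with DMSO only and 100% = wells lacking PAFAH1B3 protein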
Target sequence (Q15102 whole entry, looked up): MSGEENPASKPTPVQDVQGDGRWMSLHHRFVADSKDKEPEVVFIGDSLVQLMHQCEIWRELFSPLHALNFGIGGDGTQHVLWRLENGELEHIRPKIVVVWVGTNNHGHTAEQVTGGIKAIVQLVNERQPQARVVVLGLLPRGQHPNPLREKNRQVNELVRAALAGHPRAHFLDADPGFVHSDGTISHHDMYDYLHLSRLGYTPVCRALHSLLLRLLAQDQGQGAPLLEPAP
M18AAP inhibitor – blocks P. falciparum M18 aspartyl aminopeptidase; recombinant PfM18AAP, H-Glu-NHMec fluorogenic cleavage; 1.2% of 290,000 active; inhibition, % at 7.35 µM;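 active means inhibition above the campaign mean inhibition over all tested compounds plus 3 SD, cut at about 28% in these data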;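 further: 0% = plate median of test compound wells and 100% = 2 mM ZnCl2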
Pemphigus Ab inh – inhibitors of pemphigus antibody binding to human desmoglein-3 | AID 588358 | P32926 | binding (percent of control), % at 10 µM | 0.48% of 310,000 active | DSG3-coupled beads, scFv-anti-DSG3-GFP binding, flow cytometry; active compounds read low;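 active means binding more than 3 SD below its plate's average and above zero; inconclusive means below that plate limit but binding exactly zero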;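 further: hits lower antibody fragment binding to DSG3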
PAFAH1B3 confirm – PAFAH1B3 (human) inhibition, confirmed; shares compounds with PAFAH1B3 inh; recombinant PAFAH1B3, FP-Rh activity-based probe, fluorescence polarization; inhibition, % at 3.39 µM; 30% of 390 active; AID 493032;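 active means average inhibition over triplicate runs above the hit cutoff set in the earlier primary screen, cut at about 25% in these data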;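 further: 0% = enzyme with DMSO and 100% = wells lacking PAFAH1B3 protein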
An asterisk follows results filed as active; ? = inconclusive; . = no result given; ! = a repeat was not active.

SMILES | PAFAH1B2 FP inh | pPAFAH FP inh | PAFAH2 FP inh | PAFAH1B3 inh | M18AAP inhibitor | Pemphigus Ab inh | PAFAH1B3 confirm
O=C(Nn1cnnc1)c1ccc([N+](=O)[O-])cc1Cl | 7 | -1 | 8 | -1 | . | 105 | .
O=C1C=C(Nc2ccccc2)c2ccccc2C1=O | 9 | . | 7 | 62* | 7 | 108 | 30*
CS/C(=N\S(=O)(=O)c1cccs1)NC(=O)CSc1nc2ccccc2s1 | 20 | 8 | 3 | 31*! | -68 | ? | 20
C[C@H](NC(=O)c1ccco1)C(=O)OCC(=O)N1CC(=O)Nc2ccccc21 | 1 | 2 | -8 | 7 | . | 132 | .
CN=c1sc(C(=O)Nc2ccccc2)c(C)n1C | 4 | 4 | 4 | 2 | -7 | 96 | .
CC(C)(C)c1nnc2sc(SCC(=O)c3ccc(Cl)cc3)nn2c1=O | 8 | 1 | -2 | 27* | 4 | 101 | 14
CCOC(=O)c1c(C)[nH]c(C)c1S(=O)(=O)N(C)CC(=O)Nc1ccccc1OC | 4 | 0 | 5 | -2 | -8 | 104 | .
Cc1ccc(C(C)C)c(OCc2ccc(C(=O)N/N=C/c3ccc(O)cc3O)cc2)c1 | 23 | 14 | -1 | 42* | 0 | 106 | 26*
CN(CC(=O)Nc1ccc(N2CCOCC2)cc1)C(=O)c1cccc(Cl)c1Cl | 6 | -4 | 0 | 9 | . | 102 | .
NC(=S)NN=C1c2ccccc2-c2c(F)c(F)c(F)c(F)c21 | -3 | . | 6 | 51* | . | . | 46*
O=C(Cc1c(F)cccc1Cl)NNC(=S)Nc1ccc(S(=O)(=O)Nc2ncccn2)cc1 | 6 | -1 | -3 | -5 | 15 | 101 | .
COc1nc(=O)n(C2CCCO2)cc1C (configuration not stated) | -3 | . | 10 | -2 | . | 105 | .
CC(C)COc1ccc(Cc2cnc(N)nc2N)cc1 | 3 | 2 | -4 | 3 | -4 | 98 | .
CCc1cc[n+](C2=C([O-])c3ccccc3C(=O)/C2=N\S(=O)(=O)c2cccs2)cc1 | 2 | 19 | 23 | 41* | 9 | 100 | 31*
Nc1[nH]n2c(=O)c3c(nc2c1N=Nc1ccccc1)CCCC3 | 5 | 10 | 20 | 4 | 18 | 97 | .
O=C(CNCc1cccc(Cl)c1)N1CCc2ccccc2C1 | 2 | 1 | 4 | 5 | -8 | 97 | .
O=C(COC(=O)CSc1ccccc1)NC1CCS(=O)(=O)C1 (configuration not stated) | . | . | . | . | . | 103 | .
CCN(C(=O)COC(=O)c1cccc(S(=O)(=O)N(C)C)c1)c1c(N)n(Cc2ccccc2)c(=O)[nH]c1=O | 1 | . | -5 | 1 | . | . | .
COc1ccc(N(C(=O)CCC(=O)Nc2cc(C)on2)C(C(=O)NC2CCCC2)c2ccco2)cc1 (configuration not stated) | 4 | 1 | 11 | 3 | 4 | 94 | .
O=C(COC(=O)c1cccc2ccccc12)Nc1ncc(C(F)(F)F)cc1Cl | -1 | 2 | -1 | -4 | 3 | . | .
COc1cc(-c2nc3sc(C)c(C)c3c(=O)o2)cc(OC)c1OC | -2 | 6 | -2 | 5 | -1 | 89 | .
CC(C1SC(=S)NC1=O)C1SC(=S)NC1=O (configuration not stated) | . | . | . | . | . | 97 | .
Cc1[nH]c2ccccc2c1CCNC(=O)c1ccc2c(c1[N+](=O)[O-])C(=O)c1ccccc1C2=O | 20 | 17 | 18 | 44* | -4 | 350 | 67*
O=C(CC1CCCC1)N1CCN(S(=O)(=O)c2cccc(Br)c2)CC1 | . | . | . | . | . | 98 | .
O=C1C(Cl)=C(Nc2ccc3cn[nH]c3c2)C(=O)c2ccccc21 | 15 | 11 | 19 | 38* | 47* | 99 | 27*
SMILES | PAFAH1B2 FP inh | pPAFAH FP inh | PAFAH2 FP inh | PAFAH1B3 inh | M18AAP inhibitor | Pemphigus Ab inh | PAFAH1B3 confirm
N#Cc1cc2c(nc1SCC(=O)N1CCOCC1)CCCCC2 | -2 | 14 | 1 | 26* | 10 | 105 | 9
Nc1ccc(N(CCO)CCO)cc1 | 12 | 14 | 16 | 38* | 21 | 94 | 7
CSc1ccccc1NC(=O)COC(=O)CCc1ccccc1 | 21 | 15 | 9 | 12 | -6 | 89 | .
COc1ccc(C(C(=O)Nc2ccc(C(C)C)cc2)N(Cc2ccco2)C(=O)CC2NC(=O)NC2=O)cc1 (configuration not stated) | 1 | -4 | 3 | -1 | -17 | 108 | .
O=C(Cn1ncc(Cl)c(Cl)c1=O)N1CCc2ccccc21 | 0 | . | 10 | 28* | -1 | 67 | 22
C=CCN(C)NC(=S)Nc1ccccc1 | -2 | -2 | 3 | 42* | -2 | 104 | 14
CN(O)/C=c1/ccc2c(n1)C(=O)C=CC=2 | 8 | 7 | 11 | 35* | 5 | 98 | 45*
Cc1ccc(-n2c(C)cc(C(=O)NS(=O)(=O)c3ccc(C)cc3)c2C)cc1 | 9 | 10 | 2 | 52* | 1 | 102 | 36*
CC(=C1C(=O)c2ccccc2C1=O)N1CCc2ccccc2C1 | 2 | 2 | 4 | 27* | 2 | 102 | 9
O=C(C[C@@H]1C/C=C\CC[C@@H](Cc2ccc(F)cc2)C(=O)OC[C@@H]2CCCN2C1=O)N[C@H](CO)Cc1ccccc1 | 9 | -4 | 4 | -1 | . | 98 | .
CCC1COCCS(=O)(=O)N1Cc1ccc(Cl)cc1 (configuration not stated) | 8 | 1 | 5 | 10 | 6 | 101 | .
O=C(N/N=C/c1ccccc1O)NC12CC3CC(CC(C3)C1)C2 | 6 | 5 | 5 | 26* | -9 | ? | 21
COCCCNC(=O)c1ccc(CS(=O)(=O)c2ccc(Br)cc2)o1 | -4 | -4 | 10 | 29* | -5 | 110 | 8
CC(=O)N[C@H]1[C@H](Oc2ccc3c(c2)CCC2C3CC[C@]3(C)C(=O)CCC23)O[C@H](CO)[C@@H](O)[C@@H]1O (some centres not stated) | -2 | 9 | 2 | 8 | 0 | 93 | .
CC1(c2nnc(-c3ccncc3)o2)CC(c2ccc(F)cc2)=NO1 (configuration not stated) | 6 | 0 | -32 | 26* | . | 105 | 10
CCN(CC)c1ccc(/C=N/NC(=O)c2ccc3nc[nH]c3c2)c(O)c1 | 23 | 17 | 19 | 26* | 18 | 99 | 22
Cc1ccc(NC(=O)NNC(=O)c2cc3ccccc3cc2O)cc1 | 21 | 21 | -13 | 46* | 15 | 111 | 76*
CC(=O)c1sc(C(C)(C)C)cc1NC(=O)/C=C/C(=O)O | 6 | 0 | 12 | 44* | 8 | 111 | 35*
O=C(NNc1nc2ccc(F)cc2s1)c1cccc(F)c1 | 3 | 6 | 1 | 9 | 22 | 93 | .
